Screening results from PubChem BioAssay.
VHR inh abs – VHR1 phosphatase inhibitors, primary screen, biochemical, absorbance, uHTS; 0.52% of 290,000 active; recombinant VHR phosphatase, pNPP absorbance; Dual specificity protein phosphatase 3 (Homo sapiens), P51452; inhibition, % at 13.3 µM; AID 1654, 2009; in the data active = inhibition above about 50%
CCHF vOTU inh-1 – CCHFV vOTU protease inhibitors, primary screen, biochemical, Pep-AMC substrate, fluorescence | Crimean-Congo hemorrhagic fever virus L polyprotein viral ovarian tumor (vOTU) protease … | inhibition, % at 11.5 µM | 0.55% of 370,000 active | AID 651958, 2012; note: 0% = vehicle wells with enzyme and 100% = no enzyme wells
SARS 3CLpro inh – SARS-CoV 3CLpro protease inhibitors, primary screen, biochemical, quenched FRET; inhibition, % at 6 µM; 0.14% of 290,000 active; recombinant SARS-CoV 3CLpro, quenched FRET peptide cleavage; Replicase polyprotein 1ab (Severe acute respiratory syndrome coronavirus), P0C6X7; in the data active = inhibition above about 12%
RecA splice inh – Mtb RecA intein splicing inhibitors, primary screen, biochemical, fluorescence, HTS; cell-free RecA intein splicing; 0.75% of 290,000 active; inhibition, % (test concentration not listed); in the data active = inhibition above about 30%;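 note: 0% = vehicle wells and 100% = reference inhibitor control wells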
Target sequence (P9WHJ3 whole entry, looked up, canonical isoform): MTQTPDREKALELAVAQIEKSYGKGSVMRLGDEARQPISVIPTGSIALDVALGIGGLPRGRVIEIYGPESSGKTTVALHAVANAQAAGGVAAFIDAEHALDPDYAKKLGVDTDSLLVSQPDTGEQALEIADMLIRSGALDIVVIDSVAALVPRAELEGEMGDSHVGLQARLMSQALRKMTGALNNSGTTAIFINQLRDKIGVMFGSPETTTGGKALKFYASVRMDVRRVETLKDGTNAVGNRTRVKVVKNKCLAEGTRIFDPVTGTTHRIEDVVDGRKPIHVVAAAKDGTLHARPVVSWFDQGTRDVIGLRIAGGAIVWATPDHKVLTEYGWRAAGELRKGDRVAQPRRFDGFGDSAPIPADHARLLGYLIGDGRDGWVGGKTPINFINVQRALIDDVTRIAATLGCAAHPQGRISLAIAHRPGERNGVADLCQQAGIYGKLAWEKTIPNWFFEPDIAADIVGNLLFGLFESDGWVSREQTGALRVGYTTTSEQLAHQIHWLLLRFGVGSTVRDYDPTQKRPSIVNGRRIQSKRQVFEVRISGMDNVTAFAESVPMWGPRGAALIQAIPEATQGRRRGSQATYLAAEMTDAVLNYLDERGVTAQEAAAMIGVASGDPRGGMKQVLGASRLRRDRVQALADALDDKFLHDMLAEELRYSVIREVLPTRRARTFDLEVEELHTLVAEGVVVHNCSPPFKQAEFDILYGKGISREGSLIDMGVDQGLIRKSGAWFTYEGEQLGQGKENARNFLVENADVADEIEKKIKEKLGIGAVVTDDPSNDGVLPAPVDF
CCHF vOTU inh-2 – CCHFV vOTU protease inhibitors, confirmation, biochemical, Pep-AMC substrate, fluorescence | shares compounds with CCHF vOTU inh-1 | Recombinant CCHFV vOTU | inhibition, % at 11.5 µM | 17% of 1,900 active | AID 686976, 2013
Starred values were filed as active, the others as inactive; . = no result given. In the library only some 1.5% were active in any assay of this set; here they are far more common. Cut-off read from the data, not from the text of the source, unless noted: active = inhibition above about 30%; inactive = the rest.

SMILES | VHR inh abs | CCHF vOTU inh-1 | SARS 3CLpro inh | RecA splice inh | CCHF vOTU inh-2
Cc1cccc(/C=N/NC(=O)C(C)Nc2cccc3ccccc23)n1 (stereo not given) | 30 | 115* | -16 | 75* | -19
CC(=O)/C(=C/c1ccccc1)C(=O)Nc1ccccc1C | 6 | -5 | 1 | -1 | .
Cc1cc(C)cc(OCC(=O)N2N=C(C(F)(F)F)CC2(O)C(C)(C)C)c1 (stereo not given) | -10 | 30* | 5 | 0 | 12
CCCCCCC(=O)NC1CCCCN(Cc2cccc(Cl)c2)C1=O (stereo not given) | . | 15 | . | . | .
CCC(NC(=O)c1ccc2c(ccn2Cc2cccc(-c3ccc(C(=O)O)cc3)c2)c1)c1ccccc1 (stereo not given) | . | 32* | . | . | -2
CC1=NN(c2cccc(Cl)c2)C(=O)C1 | 3 | 44* | 4 | 94* | 2
CCOC(=O)c1c(-c2ccco2)csc1NC(=O)COC(=O)c1cnc(C)cn1 | . | 5 | . | 2 | .
Cn1c(SCC(=O)NCc2ccccc2)ncc(C(=O)Nc2ccccc2)c1=O | . | 6 | . | 5 | .
Cc1[nH]n(-c2cccc3ccccc23)c(=O)c1/C=N/NC(=O)c1cccc([N+](=O)[O-])c1 | 4 | 4 | 5 | 10 | .
O=C(O)c1[nH]c2ccccc2c1C(c1cc(Cl)cc([N+](=O)[O-])c1O)c1c(C(=O)O)[nH]c2ccccc12 | 11 | 46* | 12 | 15 | 26
O=c1[nH]nc(CNc2ccc(O)cc2)c2ccccc12 | 6 | 53* | 2 | 20 | -16
CCCCn1cnc2c(c(-c3ccccc3)c(-c3ccccc3)n2Cc2ccco2)c1=N | 0 | 7 | 6 | 28 | .
O=C1C(SCCO)=C(SCCO)C(=O)c2ccccc21 | . | 114* | . | . | 107*
Cc1ccc(NCc2ccccc2O)cc1 | 0 | -5 | -1 | -2 | .
O=C(Nc1cc(C(F)(F)F)ccc1F)C1Cc2c(-c3ccccc3Oc3ccccc3)ccnc2O1 (stereo not given) | . | 36* | . | . | -2
O=C1c2ccccc2C(=O)c2c1cccc2N(CCO)CCO | 1 | -4 | -5 | 5 | .
COc1ccc(-c2csc(NC(=O)c3ccccc3NS(=O)(=O)c3ccc(F)c(F)c3)n2)cc1 | 5 | 37* | 7 | 21 | 9
CCCCCCCCN1C(=O)[C@H](CC(=O)N2CCCCC2)C[C@@]2(C(=O)OC)CC(C)(C)CC=C12 | . | 33* | . | . | 13
COc1cc(C=C2CCCC(=Cc3ccc(OCC4CO4)c(OC)c3)C2=O)ccc1OCC1CO1 (stereo not given) | . | -6 | . | . | .
CCCCCCCCN1C(=O)[C@H](CC(=O)NCc2ccc(OC)c(OC)c2)C[C@@]2(C(=O)OC)CC(C)(C)CC=C12 | . | 37* | . | . | 3
CN(C)c1ccc2cc(S(=O)(=O)O)cc(O)c2c1 | . | 38* | . | . | -93
CCOC(=O)c1c(-c2ccccc2)[nH]c2ccc(O)cc12 | 5 | 34* | 1 | 3 | -17
C=CCOc1ccc(C(c2c(C(=O)O)[nH]c3ccccc23)c2c(C(=O)O)[nH]c3ccccc23)cc1 | 6 | 51* | 5 | 12 | -2
O=C(CCc1ccc(S(=O)(=O)N2CCOCC2)cc1)Nc1ccc(F)c(F)c1F | . | 35* | . | . | -15
CCOC(=O)C(=CNc1cc(C)nn1-c1ccc(C)cc1)C(=O)OCC | 2 | 30* | 0 | 1 | -11
SMILES | VHR inh abs | CCHF vOTU inh-1 | SARS 3CLpro inh | RecA splice inh | CCHF vOTU inh-2
Cc1ccc(C(=O)n2c(-c3ccccc3)cnc2SCC(=O)Nc2ccccc2)cc1 | 18 | -15 | 2 | 7 | .
CCN1C(=O)C(=Cc2ccc(C)s2)C(=O)N(CC)C1=S | -8 | -6 | 2 | -3 | .
CCn1c(C)cc2c(c1=O)C(c1ccncc1)C(C#N)=C(N)O2 (stereo not given) | -10 | 2 | 0 | -1 | .
C=CCn1c(O)c(C(CC)=Nc2ccc(N(C)C)cc2)c(=O)[nH]c1=O | 1 | 38* | 2 | -2 | -21
O=c1oc2ccccc2c(N2CCCC2)c1[N+](=O)[O-] | 15 | 31* | 2 | -2 | -15
Cc1ccc(Cl)cc1N1CCN(C(=O)C2CCCN(S(=O)(=O)c3cnc[nH]3)C2)CC1 (stereo not given) | 16 | 1 | 1 | -1 | .
COc1ccc2[nH]cc(CCNS(=O)(=O)Cc3ccccc3)c2c1 | 0 | -11 | 0 | -1 | .
Cc1ccc(C)c(N2CCN(C(=O)c3ccc4nc(-c5ccco5)c(-c5ccco5)nc4c3)CC2)c1 | -8 | 44* | 3 | 7 | -17
COCc1cc(N2CCN(C(=O)OC(C)(C)C)C[C@@H]2C)ccc1N1C[C@@H](C)O[C@@H](C)C1 | . | 27 | . | . | .
Cc1ccc(S(=O)(=O)Nc2ccccc2C(=O)Nc2nc(-c3ccc(F)cc3)cs2)cc1 | 2 | 30* | 6 | 7 | -16
O=C(CSc1nnc(CNC(=O)c2c(F)cccc2F)o1)Nc1ccc2c(c1)OCO2 | -16 | 0 | 1 | 2 | .
C(=C\c1ccc2nncn2c1)/c1ccccc1 | . | -11 | . | . | .
O=C(Cc1ccccc1)c1c[nH]c(C(=O)NCc2ccncc2)c1 | 28 | -6 | -3 | -4 | .
O=S(=O)(c1ccccc1)N1N=C(c2ccc(Cl)cc2)CC1c1ccco1 (stereo not given) | . | -1 | . | . | .
COc1ccc(S[C@]2(C(=O)N3CCN(C(C)=O)CC3)CC(=O)N(C(=O)Nc3ccc(C)c(Cl)c3)[C@@H]2c2ccc(OC)cc2)cc1 | . | 9 | . | . | .
COc1ccccc1/C=C1\SC(=S)N(NS(=O)(=O)c2ccc(C)cc2)C1=O | 10 | 36* | 4 | 3 | 1
Cc1ccc(S(=O)c2ccc([N+](=O)[O-])c3nonc23)cc1 (stereo not given) | . | 32* | . | . | 18
Cc1onc(-c2c(F)cccc2Cl)c1C(=O)OCC(=O)Nc1cccc(S(=O)(=O)N(C)C)c1 | . | 8 | . | . | .
Cc1ccc(NC(=S)N(Cc2ccc(Br)cc2)Cc2ccc(C(=O)O)cc2)cc1C | 7 | 31* | 2 | 9 | 6
CC1(Cc2ccc(C(F)(F)F)o2)C(=O)Nc2ccc(-c3cccc(C(F)(F)F)c3)cc21 (stereo not given) | . | 36* | . | . | -1
CC(=O)OCn1ncc(N2CCOCC2)c(Br)c1=O | 38 | 9 | -3 | 0 | .
C=CC[C@@H](CC(=O)N(CCO)Cc1ccccc1)C(=O)NC[C@H](OC(=O)[C@@H](CC=C)CC(=O)OC(C)(C)C)c1ccccc1 | . | 37* | . | . | 11
Cc1ccc(N(CCC(=O)N2CCOCC2)S(=O)(=O)c2ccccc2)cc1 | . | -3 | . | . | .
